According to PubChem BioAssay (NCI):
The panel holds about 83,000 compounds, 20% with a hit somewhere; the sample as a whole holds those more often.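 Growth was measured after 48 h exposure to one concentration of compound in 96-well plates. Values under 10 count as active.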 Unmarked numbers belong to inactive results. The source made the active and inactive calls.

Legend:
Test in all cases: NCI-60 one-dose screen, 48 h (100 = growth as untreated, 0 = no growth, -100 = all killed)
Details in all cases: 10 µM unless noted
[1] = test system: NCI-H23 lung
[2] = test system: NCI-H226 lung
[3] = test system: NCI-H322M lung
[4] = test system: HOP-62 NSCLC
[5] = test system: NCI-H460 lung
[6] = test system: HOP-92 NSCLC
[7] = test system: NCI-H522 lung
[8] = test system: A549/ATCC NSCLC
[9] = test system: 786-0 renal
[10] = test system: DU-145 prostate
[11] = test system: K-562 leukemia
[12] = test system: MALME-3M melanoma
[13] = test system: MDA-MB-231 breast
[14] = test system: RXF 393 renal
[15] = test system: SF-268 CNS
[16] = test system: SF-295 CNS
[17] = test system: SF-539 CNS
[18] = test system: UACC-257 melanoma
[19] = test system: M14 melanoma

Row | SMILES | growth [1] | growth [2] | growth [3] | growth [4] | growth [5] | growth [6] | growth [7] | growth [8] | growth [9] | growth [10] | growth [11] | growth [12] | growth [13] | growth [14] | growth [15] | growth [16] | growth [17] | growth [18] | growth [19]
1 | Cl.[Pt].[c-]1ccccc1-c1ccccn1.c1ccc(P(c2ccccc2)C([PH+](c2ccccc2)c2ccccc2)[PH+](c2ccccc2)c2ccccc2)cc1 | 5.59% (active) | 7.37% (active) | 12.5% | 25.1% | 5.2% (active) | -17% (active) | 9.94% (active) | 14.6% | 22.8% | 24.1% | 11% | -9.83% (active) | -8.43% (active) | 11.3% | 27.6% | 7.09% (active) | 8.54% (active) | 15.5% | 19.2%
2 | CN(C)c1ccc2cc(-c3ccccc3F)c(N)nc2c1 | 21.4% | 59.3% | 55.1% | 37.4% | 15.9% | 32.3% | -1.23% (active) | 22.1% | 34% | 17.1% | 13.5% | -22.1% (active) | 64.7% | 19.1% | 45.1% | 0.224% (active) | -16.4% (active) | 45.7% | 10.5%
3 | COc1ccc(-c2cc(-c3cc(OC)ccc3O)[nH]c(=O)c2C#N)cc1 | 59.1% | 73.8% | 94.5% | 53.2% | 41.6% | 31.6% | 15.4% | 79.9% | 57.3% | 79.8% | 23.7% | 60.7% | 45% | 81.2% | 61.3% | 54% | 39.4% | 61% | 27%
4 | CN1C[C@@H](c2ccc(Cl)cc2)[C@]2(NC(=S)N(c3ccc(F)c(Cl)c3)C2=O)[C@@]12C(=O)NC1C=CC(Cl)=C[C@H]12 (stereo partly drawn) | 51.9% | 59.8% | 74.6% | 79.8% | 32.8% | -7.71% (active) | 43.2% | 53% | -68% (active) | 67.3% | 10.3% | 91.2% | 31.6% | 21.3% | 54% | 46.8% | 73.5% | 65% | -31.2% (active)
5 | NC(=Nc1ccc(N)cc1)C(N)=Nc1ccc(N)cc1 | 108% | 94.4% | 105% | 107% | 106% | 112% | 111% | 68.4% | 99.6% | 106% | 81.7% | 135% | 93.5% | 84.1% | 104% | 111% | 96.9% | 31.8% | 99.7%
6 | Cc1cc(Cl)nc(N(CCCNc2ccnc3cc(Cl)ccc23)Cc2ccccn2)n1 | 33.6% | 65% | 68.7% | 64% | 48.7% | 30.6% | 40% | 56.1% | 47.4% | 66.2% | 4.3% (active) | 73.2% | 53.4% | 41.8% | 74.6% | 38.9% | 38.9% | 53.5% | 44.4%
7 | CC(=O)C(C(C)=O)c1nc2sc3cc(Cl)ccc3n2c(=N)c1C#N | 81.4% | 75.1% | 87.3% | 81.9% | 95.2% | 56% | 83% | 98.7% | 98.3% | 97.4% | 85.2% | 95.2% | 51.9% | 109% | 77.7% | 98.4% | 95.5% | 108% | 97.2%
8 | CCNCCNc1cc(-c2ccc(Cl)cc2)c(C#N)c2nc3ccccc3n12 | 44.7% | 56% | 2.72% (active) | 1.55% (active) | -55.1% (active) | 53.9% | -41.7% (active) | 6.12% (active) | -57.9% (active) | 26.4% | -48.1% (active) | -80.2% (active) | -57.4% (active) | -82.9% (active) | -12.6% (active) | -77.6% (active) | -91.4% (active) | -79.4% (active) | -70.7% (active)
9 | CC(C)(O)c1cccc(F)c1 | 104% | 105% | 100% | 138% | 112% | 86.1% | 99.6% | 104% | 104% | 107% | 105% | 101% | 89.5% | 107% | 106% | 106% | 88% | 108% | 95.6%
10 | CCCCCOC(=O)c1ccc(NC(=O)CNCC(C)C)cc1 | 99.4% | 84.7% | 91.9% | 85.1% | 103% | 53.8% | 70.1% | 88.4% | 99.9% | 102% | 88.8% | 107% | 57.7% | 89.7% | 95.9% | 100% | 102% | 99.3% | 97.4%
11 | Cc1cc(-c2ccccc2)cc(SC#N)[n+]1[O-] | 55.9% | 69.4% | 50.5% | 40.2% | 19% | 82.2% | 39.2% | 33.7% | 41.1% | 46.6% | 16% | 59.3% | 52.7% | 49.6% | 43.3% | 23.2% | 43.5% | 59.2% | 19.3%
12 | C=C1C(=O)O[C@H]2[C@H]1CC/C(Cn1cc(CNCCc3c[nH]c4ccc(Cl)cc34)nn1)=C\CC[C@@]1(C)O[C@@H]21 | 92.9% | 91.1% | 85.7% | 78.7% | 99% | -7.88% (active) | -91% (active) | 84.1% | 67.4% | 83.6% | 2.7% (active) | 53.9% | 59.7% | 16% | 77.9% | 95.4% | 53.6% | 53.4% | 66.1%
13 | O=C(/C=C/C12c3ccccc3C(c3ccccc31)C1C(=O)NC(=O)C12)c1ccc(Cl)cc1 (stereo not drawn) | -2% (active) | -22.3% (active) | 2.94% (active) | 6.96% (active) | -43.7% (active) | -15.2% (active) | 11.4% | 15.4% | -9.5% (active) | 8.95% (active) | 8.8% (active) | -37.4% (active) | -24.4% (active) | -75.8% (active) | 29.9% | 4.52% (active) | -34.2% (active) | 25.3% | 8.03% (active)
14 | COc1ccc(O)c(-c2cc(-c3ccccc3)c(C#N)c(=O)[nH]2)c1 | 84.1% | 88.5% | 96.4% | 85.5% | 92.5% | 61.5% | 65.6% | 84.1% | 85.4% | 102% | 68.9% | 112% | 89.9% | 104% | 103% | 95.2% | 98.1% | 85% | 94.9%
15 | OC(COc1cccc2ccccc12)CN1CCN(c2ccccc2)CC1 (stereo not drawn) | 87.3% | 99.1% | 99.7% | 90.4% | 106% | 77.6% | 101% | 102% | 94.2% | 109% | 114% | 97.7% | 96.1% | 9.82% (active) | 103% | 73.3% | 99.8% | 63.3% | 86.8%
16 | Cc1nc(Nc2ccccn2)sc1C(=O)/C=C/c1ccc(Br)cc1 | 88.3% | 85.6% | 80% | 63.4% | 92% | 96.3% | 61.5% | 86.2% | 96.9% | 66.7% | 13.3% | 77.1% | 71.1% | 78.4% | 78.8% | 72.8% | 84.7% | 95.7% | 80.7%
17 | CCCCCCN(CCCCCC)CC(O)c1cccc2ccc(Cl)cc12 (stereo not drawn) | 38.8% | 85.6% | 66.4% | 31.8% | 44% | 3.01% (active) | 38.1% | 67.2% | 53.2% | 61.8% | 32.9% | 65.6% | 43.3% | 24.1% | 121% | 42% | 65.5% | 74.4% | 63.3%
